Data from PubChem BioAssay (NCATS).
Active and inactive are the calls of the source. Calls come from the whole dose curve; as a rule, active = well fitted curve in the direction sought with a large enough effect; inactive = no such curve, though single readings can be large or run the other way.

The compounds below were run against Alpha-galactosidase (Coffea arabica) (UniProt Q42656) (assay: Counterscreen for Glucocerebrosidase Inhibitors: qHTS Assay for Coffee Bean alpha-Galactosidase at pH 5.9 (AID 998)). Conditions: coffee bean alpha-galactosidase enzyme assay; series mostly up to 76.9 µM.
Sequence of Alpha-galactosidase (Coffea arabica) (Q42656 whole entry, looked up): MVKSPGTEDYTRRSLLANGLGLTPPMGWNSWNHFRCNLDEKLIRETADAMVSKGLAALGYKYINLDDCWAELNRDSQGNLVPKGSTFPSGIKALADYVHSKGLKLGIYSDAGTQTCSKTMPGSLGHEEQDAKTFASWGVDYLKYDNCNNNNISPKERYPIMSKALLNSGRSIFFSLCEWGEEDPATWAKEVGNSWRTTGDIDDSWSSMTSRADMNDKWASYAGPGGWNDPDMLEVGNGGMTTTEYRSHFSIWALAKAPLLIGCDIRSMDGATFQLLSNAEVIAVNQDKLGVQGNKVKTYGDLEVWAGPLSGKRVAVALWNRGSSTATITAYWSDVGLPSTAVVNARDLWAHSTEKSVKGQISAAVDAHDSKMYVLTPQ
Summary of the method: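 Green coffee bean enzyme (2 nM) with 4-methylumbelliferyl alpha-D-galactopyranoside (80 uM) in 50 mM citric acid, 0.005% Tween-20, pH 5.9, 20 min at room temperature; compounds 0.7 nM–77 uM. Stopped at pH 10, fluorescence Ex365/Em440; Hill-fit AC50.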
In the case of `C(=C\c1ccccc1)/CN1CCN(C(c2ccccc2)c2ccccc2)CC1`, the outcome is reported as “inactive”. With `CN(C(=O)CCCOc1ccc2[nH]c(=O)ccc2c1)C1CCCCC1` the outcome was “inactive”. `CC(C)NCC(O)COc1ccc(COCCOC(C)C)cc1` (configuration not stated) was tested, and the outcome was “inactive”. In the case of `N[C@@H](Cc1c[nH]c2ccc(O)cc12)C(=O)O`, the outcome is reported as “inactive”. In the case of `CN(C)CCCN1c2ccccc2Sc2ccc(C(F)(F)F)cc21`, the outcome is reported as “inactive”. With `NS(=O)(=O)c1cc2c(cc1Cl)NCNS2(=O)=O` the outcome was “inactive”. With `C#CCN(C)Cc1ccccc1` the outcome was “inactive”. For `CCN(CC)CCOCCOC(=O)C1(c2ccccc2)CCCC1`, the outcome was “inactive”. For `Cc1ccc(=O)n(-c2ccccc2)c1`, the outcome was “inactive”. `O=C(c1ccc(F)cc1)C1CCN(CCn2c(=O)[nH]c3ccccc3c2=O)CC1` was tested, and the outcome was “inactive”. For `O=C1N(c2ccccc2)c2ccccc2C1(Cc1ccncc1)Cc1ccncc1`, the outcome was “inactive”. With `O=C(O)CP(=O)(O)O` the outcome was “inactive”. In the case of `CCN(CC)CC(=O)Nc1c(C)cccc1C`, the outcome is reported as “inactive”. In the case of `Cc1ccc(C(=O)Nc2ccc(S(=O)(=O)O)c3cc(S(=O)(=O)O)cc(S(=O)(=O)O)c23)cc1NC(=O)c1cccc(NC(=O)Nc2cccc(C(=O)Nc3cc(C(=O)Nc4ccc(S(=O)(=O)O)c5cc(S(=O)(=O)O)cc(S(=O)(=O)O)c45)ccc3C)c2)c1`, the outcome is reported as “inactive”. In the case of `CN(C)CCCN1c2ccccc2Sc2ccccc21`, the outcome is reported as “inactive”. For `CCC(=O)c1ccc2c(c1)N(CCCN(C)C)c1ccccc1S2`, the outcome was “inactive”. `Nc1ccn([C@H]2CC[C@@H](CO)O2)c(=O)n1` was tested, and the outcome was “inactive”. For `O=C(Nc1ccc([N+](=O)[O-])cc1Cl)c1cc(Cl)ccc1O`, the outcome was “inactive”. `COc1cc(C(=O)OCCCN2CCCN(CCCOC(=O)c3cc(OC)c(OC)c(OC)c3)CC2)cc(OC)c1OC` was tested, and the outcome was “inactive”. With `CN(C)CCN(Cc1cccs1)c1ccccn1` the outcome was “inactive”. `Clc1ccccc1C(c1ccccc1)(c1ccccc1)n1ccnc1` was tested, and the outcome was “inactive”. For `CCCCNc1c(C(=O)OCC)c(C)nc2c1cnn2CC`, the outcome was “inactive”. With `CSc1ccc(C(=O)c2[nH]c(=O)[nH]c2C)cc1` the outcome was “inactive”. `O=C(O)CCc1nc(-c2ccccc2)c(-c2ccccc2)o1` was tested, and the outcome was “inactive”. In the case of `CC(C)(C)c1ccc(C(O)CCCN2CCC(C(O)(c3ccccc3)c3ccccc3)CC2)cc1` (configuration not stated), the outcome is reported as “inactive”. In the case of `CCNC(=O)N1CCN(CCCC(c2ccc(F)cc2)c2ccc(F)cc2)CC1`, the outcome is reported as “inactive”. In the case of `NCCc1ccc(O)c(O)c1`, the outcome is reported as “inactive”. In the case of `Cc1ccc(N(CC2=NCCN2)c2cccc(O)c2)cc1`, the outcome is reported as “inactive”. With `CCc1cccc2c3c([nH]c12)C(CC)(CC(=O)O)OCC3` (configuration not stated) the outcome was “inactive”. With `NCCc1cnc[nH]1` the outcome was “inactive”. With `O=C(O)CN(CCOCCOCCN(CC(=O)O)CC(=O)O)CC(=O)O` the outcome was “inactive”. With `CCCC(C(=O)OCCN(CC)CC)(c1ccccc1)c1ccccc1` the outcome was “inactive”. In the case of `Clc1ccc(Cn2c(CN3CCCC3)nc3ccccc32)cc1`, the outcome is reported as “inactive”. With `O=C(CCCN1CCC(O)(c2cccc(C(F)(F)F)c2)CC1)c1ccc(F)cc1` the outcome was “inactive”. With `Oc1cc(O)c2c(c1)O[C@H](c1ccc(O)c(O)c1)[C@H](O)C2` the outcome was “inactive”. For `C[C@]12CC[C@@H]3c4ccc(O)cc4CC[C@H]3[C@@H]1CCC2=O`, the outcome was “inactive”. In the case of `COC(=O)[C@@H](N)Cc1ccc(O)c(O)c1`, the outcome is reported as “inactive”.
